About 8,800 targets were measured; listed, in parts, are those with a hit and a random draw of the rest. About 0.5% of all pairs of compound and target were hits.
Columns and labels:
Experiment in all cases: log2 fold change, soluble protein after heating vs DMSO (PISA); higher = thermal stabilisation; K562 lysate, 10 uM; active = over 0.2 and 3.5 SD of the protein, either way, in both replicates (recomputed)
vemurafenib = compound: CCCS(=O)(=O)Nc1ccc(F)c(C(=O)c2c[nH]c3ncc(-c4ccc(Cl)cc4)cc23)c1F [vemurafenib]
Outline: (§1)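 To prepare the extract, K562 pellets were dounce-homogenised in PBS pH 7.4 with 1 mM MgCl2, giving crude material at 1 mg/mL protein. This was treated with 10 μM compound for 30 min, then heated in aliquots for 3 min over 48°C-58°C before pooling and addition of NP-40 to 0.5% at 4°C. Centrifugation at 21,000xg for 90 min left soluble protein in the supernatant, which TMTpro 16plex LC-MS/MS quantified with equalised channel sums. Results are log-two fold changes in thermal stability compared with solvent controls, from duplicates.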

[1] = compound: CCCS(=O)(=O)Nc1ccc(F)c(C(=O)c2c[nH]c3ncc(Cl)cc23)c1F
Outline: as §1

barasertib = compound: CCN(CCCOc1ccc2c(Nc3cc(CC(=O)Nc4cccc(F)c4)[nH]n3)ncnc2c1)CCOP(=O)(O)O [barasertib]
Outline: as §1

[2] = compound: CC[C@@H]1C(=O)N(C)c2cnc(Nc3ccc(C(=O)NC4CCN(C)CC4)cc3OC)nc2N1C1CCCC1
Outline: as §1

volasertib = compound: CC[C@@H]1C(=O)N(C)c2cnc(Nc3ccc(C(=O)N[C@H]4CC[C@H](N5CCN(CC6CC6)CC5)CC4)cc3OC)nc2N1C(C)C [volasertib]
Outline: as §1

[3] = compound: CCn1c(C(=O)N(C2CC2)C2CC2)cc2c3c(ncn3C)c(Nc3cc(C)n(C)n3)nc21
Outline: as §1

[4] = compound: CCn1cc(-c2ccnc3[nH]c(-c4cccc(CN(C)C)c4)cc23)c(-c2ccc(NC(=O)N(C)C)cc2)n1
Outline: as §1

[5] = compound: CN1CCC(CNc2ccc3ncc(-c4cccc(OC(F)(F)F)c4)n3n2)CC1
Outline: as §1

saracatinib = compound: CN1CCN(CCOc2cc(OC3CCOCC3)c3c(Nc4c(Cl)ccc5c4OCO5)ncnc3c2)CC1 [saracatinib]
Outline: as §1

sotrastaurin = compound: CN1CCN(c2nc(C3=C(c4c[nH]c5ccccc45)C(=O)NC3=O)c3ccccc3n2)CC1 [sotrastaurin]
Outline: as §1

alvocidib = compound: CN1CC[C@H](c2c(O)cc(O)c3c(=O)cc(-c4ccccc4Cl)oc23)[C@H](O)C1 [alvocidib]
Outline: as §1

Tubastatin A = compound: CN1CCc2c(c3ccccc3n2Cc2ccc(C(=O)NO)cc2)C1 [Tubastatin A]
Outline: as §1

[6] = compound: CNC(=O)C1=CC=CC=C1NC2=NC(=NC=C2Cl)NC3=C(C=C(C=C3)N4CCOCC4)OC
Outline: as §1

defactinib = compound: CNC(=O)c1ccc(Nc2ncc(C(F)(F)F)c(NCc3nccnc3N(C)S(C)(=O)=O)n2)cc1 [defactinib]
Outline: as §1

[7] = compound: CNc1nc(-c2ccc3c(N)n[nH]c3c2)cc(N2C[C@@H](C(=O)NC3CCCCC3)CC[C@H]2C)n1
Outline: as §1

encorafenib = compound: COC(=O)N[C@@H](C)CNc1nccc(-c2cn(C(C)C)nc2-c2cc(Cl)cc(NS(C)(=O)=O)c2F)n1 [encorafenib]
Outline: as §1

[8] = compound: COC(=O)[C@H](CCSC)NC(=O)C1=C(C=C(C=C1)NC[C@H](CS)N)C2=CC=CC=C2
Outline: as §1

alisertib = compound: COc1cc(Nc2ncc3c(n2)-c2ccc(Cl)cc2C(c2c(F)cccc2OC)=NC3)ccc1C(=O)O [alisertib]
Outline: as §1

[9] = compound: COc1cc2nc(-c3cc(F)ccc3O)nc(N[C@@H]3CNC[C@H]3C(C)(C)O)c2cc1OC
Outline: as §1

gefitinib = compound: COc1cc2ncnc(Nc3ccc(F)c(Cl)c3)c2cc1OCCCN1CCOCC1 [gefitinib]
Outline: as §1

Measured: log2 fold change

MED12 isoform 2 (UniProt Q93074)
Chain of UniProt Q93074 (Q93074 whole entry, looked up): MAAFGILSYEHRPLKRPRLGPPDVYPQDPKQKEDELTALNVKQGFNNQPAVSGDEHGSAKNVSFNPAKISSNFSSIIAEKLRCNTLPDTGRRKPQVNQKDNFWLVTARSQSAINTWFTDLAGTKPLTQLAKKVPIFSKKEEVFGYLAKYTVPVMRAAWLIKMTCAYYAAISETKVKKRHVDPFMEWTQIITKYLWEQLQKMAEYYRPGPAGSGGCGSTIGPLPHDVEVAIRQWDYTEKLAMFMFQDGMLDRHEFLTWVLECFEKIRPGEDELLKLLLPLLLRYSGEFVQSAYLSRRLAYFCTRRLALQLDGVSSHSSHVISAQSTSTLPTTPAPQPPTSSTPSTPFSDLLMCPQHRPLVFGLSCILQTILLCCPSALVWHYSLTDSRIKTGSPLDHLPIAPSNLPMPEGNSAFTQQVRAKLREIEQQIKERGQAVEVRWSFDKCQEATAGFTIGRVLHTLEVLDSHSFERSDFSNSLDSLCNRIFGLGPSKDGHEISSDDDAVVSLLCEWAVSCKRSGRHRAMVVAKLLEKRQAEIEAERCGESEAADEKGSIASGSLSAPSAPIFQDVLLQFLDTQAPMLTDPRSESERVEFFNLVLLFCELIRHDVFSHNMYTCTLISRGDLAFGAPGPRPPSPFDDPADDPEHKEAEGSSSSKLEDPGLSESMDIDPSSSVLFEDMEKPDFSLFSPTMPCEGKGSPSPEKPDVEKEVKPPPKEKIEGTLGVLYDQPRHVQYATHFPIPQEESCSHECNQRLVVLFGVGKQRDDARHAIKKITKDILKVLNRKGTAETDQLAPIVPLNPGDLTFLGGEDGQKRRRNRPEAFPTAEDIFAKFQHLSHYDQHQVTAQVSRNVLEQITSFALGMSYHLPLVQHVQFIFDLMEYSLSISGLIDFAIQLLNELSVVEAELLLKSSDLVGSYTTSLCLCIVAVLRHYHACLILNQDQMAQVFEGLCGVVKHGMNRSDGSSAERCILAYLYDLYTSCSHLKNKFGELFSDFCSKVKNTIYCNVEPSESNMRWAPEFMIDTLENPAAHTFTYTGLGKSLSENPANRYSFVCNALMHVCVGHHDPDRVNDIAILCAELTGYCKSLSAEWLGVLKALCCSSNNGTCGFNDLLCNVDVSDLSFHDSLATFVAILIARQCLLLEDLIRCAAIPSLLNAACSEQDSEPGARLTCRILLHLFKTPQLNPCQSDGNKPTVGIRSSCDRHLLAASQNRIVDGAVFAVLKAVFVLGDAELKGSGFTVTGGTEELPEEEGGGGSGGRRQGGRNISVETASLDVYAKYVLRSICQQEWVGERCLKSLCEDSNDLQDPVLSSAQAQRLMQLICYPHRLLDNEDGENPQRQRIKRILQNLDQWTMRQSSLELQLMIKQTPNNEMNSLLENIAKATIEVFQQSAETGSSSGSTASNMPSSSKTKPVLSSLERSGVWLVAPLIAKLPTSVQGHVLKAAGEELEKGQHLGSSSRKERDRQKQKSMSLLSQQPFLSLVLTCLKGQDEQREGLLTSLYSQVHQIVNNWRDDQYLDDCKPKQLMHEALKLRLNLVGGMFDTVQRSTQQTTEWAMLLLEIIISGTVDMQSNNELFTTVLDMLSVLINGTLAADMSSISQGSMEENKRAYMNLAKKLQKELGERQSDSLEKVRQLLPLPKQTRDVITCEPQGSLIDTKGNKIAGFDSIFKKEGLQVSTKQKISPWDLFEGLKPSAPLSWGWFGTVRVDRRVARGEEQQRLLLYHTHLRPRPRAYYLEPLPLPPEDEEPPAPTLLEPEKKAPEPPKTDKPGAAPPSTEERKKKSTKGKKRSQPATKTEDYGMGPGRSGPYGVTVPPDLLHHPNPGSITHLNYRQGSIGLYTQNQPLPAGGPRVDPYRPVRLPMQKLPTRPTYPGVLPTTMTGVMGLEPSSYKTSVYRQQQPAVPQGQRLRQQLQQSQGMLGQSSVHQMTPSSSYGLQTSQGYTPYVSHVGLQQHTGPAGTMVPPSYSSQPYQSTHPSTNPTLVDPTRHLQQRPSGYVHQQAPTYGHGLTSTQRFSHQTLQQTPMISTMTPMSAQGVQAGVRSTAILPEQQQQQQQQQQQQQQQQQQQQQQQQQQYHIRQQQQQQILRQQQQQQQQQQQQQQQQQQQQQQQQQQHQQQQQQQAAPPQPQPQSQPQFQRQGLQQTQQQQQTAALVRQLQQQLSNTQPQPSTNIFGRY
inactive: vemurafenib -0.075 | [1] 0.005 | barasertib 0.057 | [2] -0.012 | volasertib -0.065 | [3] 0.037 | [4] 0.002 | [5] -0.066 | saracatinib 0.026 | sotrastaurin 0.022 | alvocidib -0.022 | Tubastatin A -0.161 | [6] -0.02 | defactinib 0.029 | [7] -0.041 | encorafenib 0.028 | [8] 0.06 | alisertib 0.016 | [9] -0.011 | gefitinib 0.027

MRPL35 (UniProt Q9NZE8)
inactive: vemurafenib 0.091 | [1] -0.001 | barasertib 0.021 | volasertib 0.013 | [3] 0.005 | [4] -0.124 | [5] -0.011 | saracatinib 0.04 | sotrastaurin -0.019 | alvocidib 0.057 | Tubastatin A -0.226 | [6] 0.01 | defactinib 0.014 | [7] 0.033 | alisertib 0.01 | [9] -0.072 | gefitinib 0.009

MCMBP isoform 2 (UniProt Q9BTE3)
inactive: vemurafenib -0.039 | [1] 0.081 | barasertib -0.096 | [2] 0.059 | volasertib -0.004 | [3] 0.047 | saracatinib -0.036 | sotrastaurin -0.015 | Tubastatin A -0.142 | [6] 0.102 | defactinib 0.089 | [7] 0.199 | encorafenib -0.015 | [8] 0.124 | alisertib 0.067 | [9] -0.091 | gefitinib -0.082

MAP4K5 (UniProt Q9Y4K4)
Chain of UniProt Q9Y4K4 (Q9Y4K4 whole entry, looked up): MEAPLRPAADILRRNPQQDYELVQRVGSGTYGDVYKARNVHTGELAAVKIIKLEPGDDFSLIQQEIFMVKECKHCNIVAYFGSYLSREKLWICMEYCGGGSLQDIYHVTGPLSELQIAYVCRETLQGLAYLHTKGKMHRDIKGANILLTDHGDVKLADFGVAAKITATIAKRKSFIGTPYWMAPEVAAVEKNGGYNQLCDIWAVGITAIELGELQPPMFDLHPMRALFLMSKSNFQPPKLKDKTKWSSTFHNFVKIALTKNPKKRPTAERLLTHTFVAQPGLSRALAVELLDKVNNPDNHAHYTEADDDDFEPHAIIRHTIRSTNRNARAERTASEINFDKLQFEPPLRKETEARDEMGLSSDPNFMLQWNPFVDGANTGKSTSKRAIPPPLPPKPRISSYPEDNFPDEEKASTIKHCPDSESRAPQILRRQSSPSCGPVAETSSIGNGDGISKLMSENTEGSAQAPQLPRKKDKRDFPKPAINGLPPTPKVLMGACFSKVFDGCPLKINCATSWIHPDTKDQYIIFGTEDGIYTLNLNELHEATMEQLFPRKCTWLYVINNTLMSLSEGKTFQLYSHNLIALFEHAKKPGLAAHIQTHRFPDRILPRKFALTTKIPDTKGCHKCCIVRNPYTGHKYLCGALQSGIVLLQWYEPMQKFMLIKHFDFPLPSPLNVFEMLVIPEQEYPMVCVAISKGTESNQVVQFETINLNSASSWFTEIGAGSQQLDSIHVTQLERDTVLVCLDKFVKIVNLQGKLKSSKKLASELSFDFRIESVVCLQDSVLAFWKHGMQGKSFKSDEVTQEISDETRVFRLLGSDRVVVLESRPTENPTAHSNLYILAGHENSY
inactive: vemurafenib 0.185 | [1] -0.011 | barasertib 0.23 | volasertib -0.069 | [3] 0.014 | [4] 0 | [5] -0.007 | saracatinib 0.01 | alvocidib 0.045 | Tubastatin A -0.021 | [6] 0.068 | defactinib 0.125 | [7] -0.006 | encorafenib 0.009 | [8] -0.191 | alisertib -0.027 | [9] 0.189 | gefitinib 0.086

LYRM4 (UniProt Q9HD34)
Chain of UniProt Q9HD34 (Q9HD34 whole entry, looked up): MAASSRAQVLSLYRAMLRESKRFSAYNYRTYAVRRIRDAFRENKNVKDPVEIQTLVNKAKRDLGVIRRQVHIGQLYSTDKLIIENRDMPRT
inactive: vemurafenib 0.026 | [1] 0.015 | barasertib -0.04 | [2] -0.051 | volasertib 0.021 | [3] 0.03 | [5] -0.035 | saracatinib 0.007 | sotrastaurin -0.05 | alvocidib 0.013 | Tubastatin A 0.068 | [6] -0.042 | defactinib 0 | [7] 0.036 | encorafenib -0.008 | [8] 0 | alisertib 0.007 | [9] 0 | gefitinib 0.008
active: [4] 0.715

MAP4K4 isoform 3 (UniProt O95819)
inactive: vemurafenib -0.185 | [1] -0.119 | barasertib -0.029 | [2] -0.071 | volasertib 0.011 | [3] -0.011 | [4] 0.169 | [5] -0.158 | saracatinib 0.082 | Tubastatin A -0.016 | [6] -0.028 | defactinib 0.03 | [7] -0.08 | encorafenib -0.075 | [8] -0.014 | [9] 0.035 | gefitinib -0.051

KLHL12 isoform 2 (UniProt Q53G59)
Chain of UniProt Q53G59 (Q53G59 whole entry, looked up): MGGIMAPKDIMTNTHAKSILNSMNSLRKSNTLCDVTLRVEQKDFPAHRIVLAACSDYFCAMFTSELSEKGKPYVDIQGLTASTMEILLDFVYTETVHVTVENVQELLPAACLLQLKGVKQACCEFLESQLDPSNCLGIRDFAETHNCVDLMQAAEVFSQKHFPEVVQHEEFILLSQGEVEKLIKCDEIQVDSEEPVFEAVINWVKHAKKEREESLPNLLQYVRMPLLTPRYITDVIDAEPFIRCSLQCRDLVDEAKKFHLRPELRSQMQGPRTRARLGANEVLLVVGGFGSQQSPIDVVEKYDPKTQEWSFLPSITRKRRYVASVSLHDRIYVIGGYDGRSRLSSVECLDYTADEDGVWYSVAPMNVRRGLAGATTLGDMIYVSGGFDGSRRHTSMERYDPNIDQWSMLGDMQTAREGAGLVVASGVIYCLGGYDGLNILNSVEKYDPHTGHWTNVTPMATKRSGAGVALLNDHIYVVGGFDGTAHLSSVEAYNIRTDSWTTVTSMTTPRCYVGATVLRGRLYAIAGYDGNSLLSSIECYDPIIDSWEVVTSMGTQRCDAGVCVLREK
active: barasertib -0.413
inactive: vemurafenib 0.038 | [1] 0.061 | volasertib -0.045 | [3] 0.118 | saracatinib 0.064 | sotrastaurin -0.045 | Tubastatin A -0.156 | [6] -0.051 | defactinib -0.025 | [7] -0.02 | alisertib 0.023 | [9] 0.086 | gefitinib -0.048

LIMK1 (UniProt P53667)
inactive: vemurafenib 0.234 | [1] 0.179 | barasertib 0.007 | [2] -0.195 | volasertib -0.215 | [3] 0.108 | [4] -0.104 | [5] -0.028 | saracatinib -0.022 | sotrastaurin -0.15 | alvocidib -0.135 | Tubastatin A 0 | defactinib -0.053 | [7] -0.085 | [8] -0.086 | alisertib -0.261 | [9] -0.203 | gefitinib 0.106
active: encorafenib 0.489

MICB, A0A140T979
inactive: vemurafenib -0.054 | [1] 0.098 | barasertib 0.039 | [2] 0.223 | volasertib -0.072 | [3] -0.084 | [4] -0.05 | [5] 0.066 | saracatinib 0.019 | sotrastaurin 0.096 | alvocidib 0.01 | Tubastatin A -0.005 | [6] -0.09 | defactinib 0.021 | [7] 0.084 | encorafenib -0.027 | alisertib -0.043 | gefitinib -0.012
active: [8] -0.506 | [9] 0.804

MMS22L (UniProt Q6ZRQ5)
inactive: vemurafenib -0.044 | [1] 0.013 | barasertib 0.083 | [2] -0.182 | volasertib -0.119 | [4] 0.077 | [5] -0.083 | saracatinib 0.092 | sotrastaurin 0.012 | alvocidib 0.068 | [6] -0.011 | defactinib 0.06 | [7] -0.03 | encorafenib -0.007 | [8] 0.017 | alisertib -0.004 | [9] 0.055 | gefitinib 0.035

LY6E (UniProt Q16553)
Chain of UniProt Q16553 (Q16553 whole entry, looked up): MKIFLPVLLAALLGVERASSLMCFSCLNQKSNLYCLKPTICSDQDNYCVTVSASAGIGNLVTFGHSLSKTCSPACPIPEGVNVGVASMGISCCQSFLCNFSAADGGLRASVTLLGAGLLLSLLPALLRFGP
inactive: vemurafenib 0.068 | [1] 0.026 | barasertib -0.02 | [2] -0.055 | volasertib 0.022 | [5] 0.533 | alvocidib -0.726 | defactinib -0.024 | encorafenib 0.03 | [8] -0.005 | alisertib 0.029 | [9] 0.016 | gefitinib -0.013
active: [4] -1.86

LAGE3 (UniProt Q14657)
Chain of UniProt Q14657 (Q14657 whole entry, looked up): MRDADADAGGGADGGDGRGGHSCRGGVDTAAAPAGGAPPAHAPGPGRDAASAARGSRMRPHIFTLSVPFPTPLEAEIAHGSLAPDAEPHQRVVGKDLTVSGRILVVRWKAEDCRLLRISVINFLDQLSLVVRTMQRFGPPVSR
inactive: vemurafenib 0.016 | [1] 0.004 | barasertib 0.128 | [2] -0.032 | volasertib 0.005 | [3] 0.058 | [4] -0.024 | [5] -0.003 | saracatinib 0.019 | sotrastaurin -0.024 | alvocidib -0.013 | Tubastatin A 0.004 | [6] -0.001 | defactinib -0.194 | [7] -0.035 | encorafenib 0.047 | [8] -0.076 | alisertib 0.224 | [9] -0.042 | gefitinib 0.107

L3HYPDH (UniProt Q96EM0)
Chain of UniProt Q96EM0 (Q96EM0 whole entry, looked up): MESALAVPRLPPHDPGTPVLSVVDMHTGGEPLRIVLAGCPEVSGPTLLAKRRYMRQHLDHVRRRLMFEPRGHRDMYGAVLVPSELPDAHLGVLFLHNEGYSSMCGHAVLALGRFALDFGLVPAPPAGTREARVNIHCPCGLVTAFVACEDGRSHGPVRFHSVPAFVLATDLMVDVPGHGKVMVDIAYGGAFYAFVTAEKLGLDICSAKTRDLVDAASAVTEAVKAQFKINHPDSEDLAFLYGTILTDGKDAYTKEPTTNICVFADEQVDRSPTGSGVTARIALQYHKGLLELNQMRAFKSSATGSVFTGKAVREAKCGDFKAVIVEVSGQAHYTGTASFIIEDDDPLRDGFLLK
inactive: vemurafenib 0.04 | [1] 0.033 | barasertib 0.015 | [2] 0.002 | volasertib -0.017 | [3] 0.011 | [4] 0.01 | [5] 0.012 | saracatinib -0.027 | sotrastaurin -0.008 | alvocidib 0.023 | Tubastatin A -0.052 | [6] 0.005 | defactinib -0.012 | [7] 0.022 | encorafenib -0.017 | [8] 0.039 | alisertib -0.019 | [9] -0.005 | gefitinib -0.013

KRIT1 (UniProt O00522)
inactive: vemurafenib -0.084 | [1] 0.051 | barasertib -0.084 | [2] -0.009 | volasertib 0.036 | [3] -0.052 | saracatinib -0.103 | sotrastaurin 0.049 | Tubastatin A -0.034 | [6] 0.089 | defactinib 0.045 | [7] 0.102 | encorafenib 0.118 | [8] 0.123 | alisertib 0.038 | [9] -0.055 | gefitinib 0.029

LBR (UniProt Q14739)
inactive: vemurafenib 0.012 | [1] 0.008 | barasertib 0.041 | [2] 0.014 | volasertib 0.156 | [3] 0.052 | [4] 0.117 | [5] -0.22 | saracatinib 0.064 | sotrastaurin 0.048 | alvocidib 0.072 | Tubastatin A 0.025 | [6] -0.063 | defactinib 0.04 | [7] -0.002 | encorafenib -0.021 | [8] 0.027 | alisertib 0.071 | [9] 0.001 | gefitinib -0.094

MAP4 isoform 5 (UniProt P27816)
inactive: vemurafenib -0.019 | [1] -0.035 | barasertib -0.038 | [2] 0.069 | volasertib 0.044 | [3] -0.266 | saracatinib 0.041 | sotrastaurin -0.04 | Tubastatin A 0.077 | [6] 0.087 | defactinib -0.086 | [7] 0.138 | encorafenib -0.051 | [8] -0.025 | alisertib 0.047 | [9] -0.028 | gefitinib 0.039

LDAH isoform 2 (UniProt Q9H6V9)
Chain of UniProt Q9H6V9 (Q9H6V9 whole entry, looked up): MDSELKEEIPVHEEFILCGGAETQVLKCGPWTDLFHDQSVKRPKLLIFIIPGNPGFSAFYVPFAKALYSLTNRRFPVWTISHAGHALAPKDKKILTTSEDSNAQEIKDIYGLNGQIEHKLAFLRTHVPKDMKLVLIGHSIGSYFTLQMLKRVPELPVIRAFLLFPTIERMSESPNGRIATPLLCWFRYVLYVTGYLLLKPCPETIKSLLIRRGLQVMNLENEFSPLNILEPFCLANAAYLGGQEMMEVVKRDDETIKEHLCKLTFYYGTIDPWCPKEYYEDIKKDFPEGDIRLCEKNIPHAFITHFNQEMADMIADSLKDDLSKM
inactive: vemurafenib 0.077 | [1] 0.125 | barasertib 0.018 | [2] 0.003 | volasertib -0.036 | [3] -0.004 | [4] -0.013 | [5] -0.018 | saracatinib 0.016 | sotrastaurin -0.01 | alvocidib 0.003 | Tubastatin A -0.124 | [6] -0.012 | defactinib 0.012 | [7] -0.027 | encorafenib -0.03 | [8] 0.048 | alisertib 0 | [9] -0.036 | gefitinib 0.004

— the supplement of paper PMC10849652
